# Where “and” joins values, the source holds several entries; their conditions need not be identical. Identical values can stand only once. Records with an inconclusive call do not appear. Where a call stands in place of a potency, no number is given. The source holds several records for some structures; these can differ, active in one and inactive in another. Calls of active or inactive are those of the source. The call rests on the fitted dose curve; in most records, active means well fitted curve in the direction sought with a large enough effect in the repeat runs; inconclusive means weak or mixed curves; inactive means no such curve, though single readings can be large; an effect the other way counts as inactive or inconclusive.
# Key:
# [1] = A CellTox Green Cytotoxicity Assay to monitor cytotoxicity in HEK293 cells - 40 hour (AID 1224871); further: nearly all actives have a fitted effect of over 45% in size; further: potency means the concentration at half of the fitted maximal effect
# Procedure, shortened: (§1)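 Dead-cell fluorescence measured kinetically: asymmetric cyanine dye, HEK293, 600 cells/well, 5 h settle, 23 nL cpd/DMSO, 37 C, reads 0–40 h every 8 h.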
# [2] = qHTS RealTime-Glo MT Cell Viability Assay in HEK293 cells - 16 hour (AID 1224872); further: nearly all actives have a fitted effect of over 50% in size; further: potency means the concentration at half of the fitted maximal effect
# Procedure, shortened: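 Homogeneous bioluminescent viability format in HEK293 cells (600 cells/well). Following 5 h at 37 C/5% CO2, 23 nL compound was pintooled; the signal was measured repeatedly during 40 h incubation.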
# [3] = qHTS RealTime-Glo MT Cell Viability Assay in HepG2 cells - 8 hour (AID 1224873); further: nearly all actives have a fitted effect of over 55% in size; further: potency means the concentration at half of the fitted maximal effect
# Procedure, shortened: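 Real-time viability: cells seeded at 600 per well together with NanoLuc and cell-permeant prosubstrate, compounds added after 5 h incubation. Luminescence tracked at 0, 8, 16, 24, 32 and 40 h of exposure.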
# [4] = qHTS RealTime-Glo MT Cell Viability Assay in HEK293 cells - 40 hour (AID 1224874); conditions: RealTime-Glo luminescence; max response: stronger effect = lower value; further: nearly all actives have a fitted effect of over 50% in size; further: potency means the concentration at half of the fitted maximal effect
# Procedure, shortened: (§2)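 600 HEK293 cells per well, dispensed already mixed with RealTime-Glo MT reagents. Compound dosing came 5 h later. The same wells were read for luminescence at 0, 8, 16, 24, 32 and 40 h of exposure at 37 C.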
# [5] = A CellTox Green Cytotoxicity Assay to monitor cytotoxicity in HEK293 cells - 24 hour (AID 1224875); further: nearly all actives have a fitted effect of over 45% in size; further: potency means the concentration at half of the fitted maximal effect
# Procedure, shortened: as §1
# [6] = A CellTox Green Cytotoxicity Assay to monitor cytotoxicity in HepG2 cells - 16 hour (AID 1224876); further: nearly all actives have a fitted effect of over 45% in size; further: potency means the concentration at half of the fitted maximal effect
# Procedure, shortened: (§3)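 First, HepG2 cells (600/well) mixed with reagent were plated; second, after 5 h at 37 C they received compounds via pintool; third, fluorescence was measured at 0 h through 40 h at 8 h intervals.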
# [7] = qHTS RealTime-Glo MT Cell Viability Assay in HepG2 cells - 32 hour (AID 1224877); further: nearly all actives have a fitted effect of over 55% in size; further: potency means the concentration at half of the fitted maximal effect
# Procedure, shortened: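 Cell number in HepG2 cultures estimated from NanoLuc luminescence generated by metabolic reduction of a prosubstrate by living cells. The homogeneous, nonlytic format allowed repeated reads at 0, 8, 16, 24, 32 and 40 h of compound exposure.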
# [8] = A CellTox Green Cytotoxicity Assay to monitor cytotoxicity in HepG2 cells - 24 hour (AID 1224878); further: nearly all actives have a fitted effect of over 45% in size; further: potency means the concentration at half of the fitted maximal effect
# Procedure, shortened: as §3
# [9] = A CellTox Green Cytotoxicity Assay to monitor cytotoxicity in HepG2 cells - 40 hour (AID 1224879); further: nearly all actives have a fitted effect of over 40% in size; further: potency means the concentration at half of the fitted maximal effect
# Procedure, shortened: as §3
# [10] = qHTS RealTime-Glo MT Cell Viability Assay in HEK293 cells - 0 hour (AID 1224880)
# Procedure, shortened: as §2
Compound,Potency [1],Potency [2],Potency [3],max response [4],Potency [5],Potency [6],Potency [7],Potency [8],Potency [9],Potency [10],Potency [4]
NC(=O)CN1CCCC1=O,inactive,inactive,inactive,3.12% (inactive) and 0.0955% (inactive),inactive,inactive,inactive,inactive,inactive,inactive,–
CC1(C)C(C(=O)OC(C#N)c2cccc(Oc3ccccc3)c2)C1(C)C (stereo unspecified),inactive,inactive,inactive,-25.9% (inactive),inactive,inactive,inactive,inactive,inactive,inactive,22 µM (active)
Cc1ccc(N=CN(C)C=Nc2ccc(C)cc2C)c(C)c1,inactive,43.8 µM (active) and 38.9 µM (active) and inactive,inactive,-1.79% (inactive),inactive,inactive,inactive,43.6 µM (active) and inactive,43.6 µM (active) and inactive,inactive,43.8 µM (active) and 43.6 µM (active)
NN=C(N)N,inactive,inactive,inactive,-2.73% (inactive) and -1.15% (inactive),inactive,inactive,inactive,inactive,inactive,inactive,–
CCC/C=N/O,inactive,inactive,inactive,-8.66% (inactive) and 0.163% (inactive),inactive,inactive,inactive,inactive,inactive,inactive,–
c1ccc2c(c1)Nc1ccccc1S2,inactive,6.92 µM (active) and 12 µM (active),inactive,–,inactive,inactive,inactive,inactive,inactive,–,14.3 µM (active) and 13.4 µM (active)
Clc1cccc(Cl)c1,inactive,inactive,inactive,0.4% (inactive) and 0.365% (inactive),inactive,inactive,inactive,inactive,inactive,inactive,–
C[N+](C)(C)CC(=O)[O-],inactive,inactive,inactive,3.4% (inactive) and 10.8% (inactive),inactive,inactive,inactive,inactive,inactive,inactive,–
Cc1ccc([N+](=O)[O-])cc1,inactive,inactive,inactive,7.21% (inactive) and 12.5% (inactive),inactive,inactive,inactive,inactive,inactive,inactive,–
Clc1ccccc1-c1nnc(-c2ccccc2Cl)nn1,inactive,inactive,inactive,-1.79% (inactive) and -6.1% (inactive),inactive,inactive,inactive,inactive,inactive,inactive,–
O=NN(c1ccccc1)c1ccccc1,inactive,inactive,inactive,1.85% (inactive) and 24% (inactive),inactive,inactive,inactive,inactive,inactive,inactive,–
CCCCCCCC[N+](C)(CCCCCCCC)CCCCCCCC,24.5 µM (active) and 27.6 µM (active) and 12.3 µM (active),2.75 µM (active) and 1.1 µM (active) and 6.16 µM (active),17.3 µM (active) and 30.9 µM (active) and 17.4 µM (active),–,21.8 µM (active) and 21.9 µM (active) and 9.77 µM (active),15.5 µM (active) and 21.9 µM (active) and 17.4 µM (active),9.75 µM (active) and 19.5 µM (active) and 8.71 µM (active),9.75 µM (active) and 19.5 µM (active) and 15.5 µM (active),13.8 µM (active) and 19.5 µM (active),inactive,173 nM (active) and 138 nM (active) and 1.1 µM (active)
Nc1ccc2ccccc2c1,inactive,inactive,inactive,5% (inactive),inactive,inactive,inactive,inactive,inactive,inactive,–
ClC(Cl)=C(Cl)C(Cl)=C(Cl)Cl,inactive,inactive,inactive,3.65% (inactive) and 8.28% (inactive),inactive,inactive,inactive,inactive,inactive,inactive,–
CCOP(=O)(O)OCC (tested in a mixture with another compound),inactive and 24.3 µM (active),inactive and 24.3 µM (active),inactive,4.04% (inactive),–,inactive and 43.3 µM (active),inactive and 48.6 µM (active),inactive and 43.3 µM (active),inactive and 34.4 µM (active),inactive,2.43 µM (active)
ClC(Cl)(Cl)Br,inactive,inactive,inactive,-0.387% (inactive) and 6.81% (inactive),inactive,inactive,inactive,inactive,inactive,inactive,–
Oc1ccc(Cl)cc1Cc1ccccc1,11 µM (active) and 21.3 µM (active),21.9 µM (active) and 17.6 µM (active),49.6 µM (active) and inactive,–,8.71 µM (active),inactive and 33.1 µM (active),inactive and 49.6 µM (active),inactive and 15.7 µM (active),inactive and 19.7 µM (active),inactive,21.9 µM (active) and 27.9 µM (active)

# Reference: PubChem BioAssay (Tox21)
